High-throughput results as filed in PubChem.
aSyn 5UTR act: Activators working through SNCA 5'UTR binding (MLPCN); alpha-synuclein 5'UTR reporter, activators screen; activity score, % (tested at 7.5 µM), hits read low; AID 1814; 300,000 compounds, 7.1% hits; in the data active = activity score below about -60%
Active calls of the source: *. These entries were drawn from the full list.

How did C=CCn1cccc(C(=O)Nc2ccc(OCC)cc2)c1=O do in these assays?
aSyn 5UTR act: -154.6*

Results for Nn1c(SCc2ccccc2)nc2c(cnn2-c2ccccc2)c1=O ?
aSyn 5UTR act: -89.8*

How did Cc1ccc2c(c1)COc1c3ccc(C(=O)N[C@@H](CO)C(C)C)cc3nn1-2 do in these assays?
aSyn 5UTR act: -143.5*

What do the screens show for `Cc1ccc(C)c(NC(=S)N=Nc2c(O)n(C)c3ccc(S(=O)(=O)N4CCOCC4)cc23)c1`?
aSyn 5UTR act: 77.8

How did CCOc1ccc(/C=N/Nc2cc(C)nc(N3CCOCC3)n2)cc1 do in these assays?
aSyn 5UTR act: -104.8*

How did COc1cc2c(cc1OC)CN(c1ccc(F)cc1[N+](=O)[O-])CC2 do in these assays?
aSyn 5UTR act: -79.0*

Results for C/C(Cn1nnc([N+](=O)[O-])n1)=N\NC(=O)c1ccccc1 ?
aSyn 5UTR act: -72.6*

What do the screens show for `CCC(=O)Nc1nc2ccccc2n1Cc1ccc(Cl)cc1`?
aSyn 5UTR act: 72.0

How did O=C(Nc1ccccc1O)c1ccc(NS(=O)(=O)c2cccc3cccnc23)cc1 do in these assays?
aSyn 5UTR act: -604.6*

Results for COc1ccc(NC(=O)C#Cc2ccccc2)cc1 ?
aSyn 5UTR act: -385.3*

What do the screens show for `C[C@H]1Oc2ccccc2C(=O)C1C(=O)c1ccccc1` (some centres undefined)?
aSyn 5UTR act: -100.4*

How did O=C(Nc1ccc(-c2nc3ccccc3o2)cc1)c1cccnc1 do in these assays?
aSyn 5UTR act: -133.4*

What do the screens show for `Cc1ccc(NC(=O)NCc2cccn2C)cc1C`?
aSyn 5UTR act: -123.5*

What do the screens show for `COc1cccc(N/C(C)=C/C(=O)c2ccc(Br)cc2)c1`?
aSyn 5UTR act: -172.0*

Results for Cc1ccc(OCCOc2ccc(Br)cc2)c([N+](=O)[O-])n1 ?
aSyn 5UTR act: -182.1*

Results for N/C(Cc1cccs1)=N\OC(=O)COc1ccc(Cl)cc1Cl ?
aSyn 5UTR act: -154.2*

How did COc1ccc(S(=O)(=O)N[C@@H](C)C(=O)OCC(=O)Nc2cc3oc4ccccc4c3cc2OC)cc1 do in these assays?
aSyn 5UTR act: -128.9*

How did Cc1ccc(C(=O)CCNc2ccc(Br)cc2)o1 do in these assays?
aSyn 5UTR act: -99.3*

Results for COc1cccc(OCc2nc3ncc(Br)cc3[nH]2)c1 ?
aSyn 5UTR act: -77.1*

How did CCCCOc1ncnc2c1[nH]c1ccc(C)cc12 do in these assays?
aSyn 5UTR act: -93.4*

What do the screens show for `Cn1c(=O)n(C)c2cc(NC(=O)CCl)ccc21`?
aSyn 5UTR act: -180.0*

Results for Cc1ccc(Cn2ccc(C3CC3)n2)cc1 ?
aSyn 5UTR act: -101.4*

Results for CN(C)S(=O)(=O)c1ccc2nc(NC(=O)c3cccnc3)sc2c1 ?
aSyn 5UTR act: -68.4*

How did COc1ccccc1Nc1nc(C2(C)CCC(=O)O2)cs1 (centres undefined) do in these assays?
aSyn 5UTR act: -106.1*

Results for CCN(CC)c1ccc(N=Cc2ccc([N+](=O)[O-])o2)cc1 ?
aSyn 5UTR act: -79.8*

What do the screens show for `CCCN1C(=O)S/C(=C/c2ccc(N3CCOCC3)o2)C1=O`?
aSyn 5UTR act: -82.6*

Results for Cc1c(C(=O)O)cccc1-c1ccc(C=O)o1 ?
aSyn 5UTR act: -80.4*

How did N#C/C(=C\c1ccc(OCc2ccc(F)cc2)cc1)C(=O)Nc1cccc(C(=O)O)c1 do in these assays?
aSyn 5UTR act: -107.6*

What do the screens show for `COc1ccc2[nH]c3nc(SC(C)C)nnc3c2c1`?
aSyn 5UTR act: 58.3

Results for O=[N+]([O-])c1ccc(-n2cc(-c3ccccc3)nn2)cc1 ?
aSyn 5UTR act: -79.6*

What do the screens show for `COc1ccc(NC(=O)Nc2ccc(F)cc2F)cc1`?
aSyn 5UTR act: -138.8*

Results for Cc1nnc(SCc2ccc(F)cc2)s1 ?
aSyn 5UTR act: -69.0*

What do the screens show for `CCc1ccc2nc3sc(C(=O)O)cc3cc2c1`?
aSyn 5UTR act: -81.0*

What do the screens show for `CCCSc1nnc(-c2c[nH]c3ccccc23)n1C`?
aSyn 5UTR act: -78.1*

How did O=c1[nH]c(CN2CCN(C/C=C/c3ccccc3)CC2)nc2ccccc12 do in these assays?
aSyn 5UTR act: -71.6*

How did COc1ccc(C(=O)COC(=O)c2ccc(N(C)C)cc2)cc1 do in these assays?
aSyn 5UTR act: -64.0*

Results for CN(C)/C=C/C(=O)c1ccc(Cl)c([N+](=O)[O-])c1 ?
aSyn 5UTR act: -73.2*

What do the screens show for `CCN1CCN(c2cc(C)c3cc(NC(=S)N4CCCCC4)ccc3n2)CC1`?
aSyn 5UTR act: -85.3*

How did O=C(CCc1ccccc1)Nc1ccc2ccccc2n1 do in these assays?
aSyn 5UTR act: -146.0*

Results for Cc1csc(NC(=O)c2ccc(Cl)nc2)n1 ?
aSyn 5UTR act: -92.7*

Results for Cc1snc2sc(C(=O)c3ccc(Br)cc3)c(N)c12 ?
aSyn 5UTR act: -101.4*

What do the screens show for `FC(F)(F)c1cnc2c(-c3ccccc3)n[nH]c2c1`?
aSyn 5UTR act: -129.5*

What do the screens show for `O=C(N/N=C/c1c[nH]c2ccccc12)c1cc(-c2ccc(-c3ccccc3)cc2)n[nH]1`?
aSyn 5UTR act: -145.6*

Results for CC(=O)Oc1c(Cl)cc(Cl)cc1/C=C/c1ccc2ccccc2n1 ?
aSyn 5UTR act: -205.2*

What do the screens show for `O=C(CSc1nccc(=O)[nH]1)Nc1ccc2c(c1)OCCO2`?
aSyn 5UTR act: -139.2*

Results for CN1CCN(c2ccc(C(=O)c3ccc(F)cc3)cc2)CC1 ?
aSyn 5UTR act: -133.0*

How did N#Cc1ccc(NC(=O)Nc2ccc(Oc3ccc(NC(=O)Nc4ccc(C#N)cc4)cc3)cc2)cc1 do in these assays?
aSyn 5UTR act: 73.7

What do the screens show for `OC1CCCCC1Sc1nc2ccccc2s1` (centres undefined)?
aSyn 5UTR act: -88.0*

What do the screens show for `COC(=O)c1cnc(SCc2ccc(C)cc2)n1C`?
aSyn 5UTR act: -81.4*

Results for Cc1ccc(C2=NNC3(CCOC(C)(C)C3)S2)cc1 (centres undefined) ?
aSyn 5UTR act: -163.9*

Results for Cc1cc(N)c2cc(NC(=O)/C=C/c3ccccc3Cl)ccc2n1 ?
aSyn 5UTR act: 106.8

Results for c1ccc(C2Oc3ccccc3C3CC(c4cccs4)=NN32)cc1 (centres undefined) ?
aSyn 5UTR act: -164.4*

Results for c1ccc2c(c1)CCN(c1ncnc3c1[nH]c1ccccc13)C2 ?
aSyn 5UTR act: -102.0*

Results for Cc1ccc(NC(=O)C2CC2c2ccccc2)c([N+](=O)[O-])c1 (centres undefined) ?
aSyn 5UTR act: -88.0*

How did Cc1nc(NC(=O)c2cccnc2)ccc1Br do in these assays?
aSyn 5UTR act: -83.3*

How did O=c1[nH]c(-c2cccnc2)nc2sc(-c3ccccc3)cc12 do in these assays?
aSyn 5UTR act: -119.3*

Results for O=C(COc1ccc(Cl)cc1Cl)c1ccc[nH]1 ?
aSyn 5UTR act: -93.6*

Results for N#C/C(=N\Nc1ccc(Cl)cc1)C(=N)N1CCCCCC1 ?
aSyn 5UTR act: -133.4*

How did COc1ccc2nc(Nc3nc(CSc4nc5ccccc5[nH]4)cc(=O)[nH]3)nc(C)c2c1 do in these assays?
aSyn 5UTR act: 102.6

How did COc1ccc(Nc2nc(-c3ccc(OC)cc3)cs2)cc1 do in these assays?
aSyn 5UTR act: -105.9*

How did Cc1ccc(OC(=O)c2sc3ncn(C)c(=O)c3c2C)cc1 do in these assays?
aSyn 5UTR act: -120.2*

Results for Cc1ccc(NC(=O)Nc2ccc3c(c2)C(=O)OC3)cc1Cl ?
aSyn 5UTR act: -82.7*

How did Cc1cccc(NC(=O)c2oc3c(c2C)C(=O)CC(C)(C)C3)n1 do in these assays?
aSyn 5UTR act: -82.7*

Results for Cc1ccc(-c2csc(NC(=O)C3=COCCO3)n2)cc1 ?
aSyn 5UTR act: -168.9*

Results for CSc1cccc(NC(=O)c2ccccn2)c1 ?
aSyn 5UTR act: -103.3*

Results for CSc1ccc(-c2sc(Nc3ccccc3)n[n+]2-c2ccccc2)cc1 ?
aSyn 5UTR act: -98.0*

Results for O=C(N/N=C/c1c[nH]c2ccccc12)c1cccs1 ?
aSyn 5UTR act: -127.2*
